# Screening data as filed in PubChem.
# Gal4-VP16 FLuc – counter-screen for ROR gamma inhibitors: Gal4-VP16 reporter. Drosophila S2 Gal4-VP16 UAS-luciferase, luminescence, 20 h. Potency, µM (series often up to 53.6 µM), for inactives: at the highest dose activity, negative = inhibition, most hits filed as inhibitors. 3.5% of 310,000 active;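 also: Gal4-VP16 expression switched on by copper sulfate through the metallothionein promoter; % is scaled to controls: 0 for no effect and ±100 for the full control effect; nearly all actives have a fitted effect of over 50% in size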
# KB-V1 MDR tox – KB-V1 MDR subline cytotoxicity. KB-V1 MDR cells viability, CellTiter-Glo, 72 h. Potency, µM (titrated, usually from 46.1 µM), actives largely listed as cytotoxic. 3.4% of 400,000 active; also: % is scaled to controls: 0 for no effect and ±100 for the full control effect; nearly all actives have a fitted effect of over 60% in size
#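 Following 72 h at 37 degrees C with compound, KB-V1 cell viability was read by CellTiter-Glo luminescence, medium being phenol-red-free DMEM plus 10% FBS; concentration-response parameters came from normalized, curve-fitted qHTS data.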
# SW480 rereplic – inducers of DNA re-replication in SW480 colon cancer cells; Potency, µM (doses to about 46.1 µM), without a hit: at the highest dose re-replication activation, actives largely listed as activators; AID 624297; SW480 DNA re-replication, Hoechst DNA content imaging, 48 h; 1.8% of 340,000 active; also: % of control where 0% means no effect; nearly all actives have a fitted effect of over 55% in size
#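 First, 250 cells per well were seeded. Next, compound or vehicle (23 nL) was pinned in, plates sat 48 hr at 37 C. Finally Hoechst was added for 40 min before fluorescence scanning.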
# KB-3-1 tox – kills parental KB-3-1 adenocarcinoma cells; 1.4% of 400,000 active; AID 1347075; Potency, µM (series often up to 46.1 µM), hits mostly cytotoxic; KB-3-1 viability, CellTiter-Glo ATP luminescence, 72 h; also: % is scaled to controls: 0 for no effect and ±100 for the full control effect; nearly all actives have a fitted effect of over 60% in size
#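 Parental KB-3-1 viability, qHTS format: 72 h compound exposure, 37 °C; CellTiter-Glo; media-only wells and DMSO plates as controls; concentration-effect fits on corrected data.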
# MCF10A rerep – DNA re-replication induction in MCF 10a cells. AID 624296. Potency, µM (highest dose often 46.1 µM), for inactives: at the top dose activity, positive = re-replication, hits mostly activators. 2.9% of 350,000 active. MCF 10A DNA re-replication, Hoechst nuclear intensity, 48 h; also: % of control where 0% means no effect; nearly all actives have a fitted effect of over 50% in size
# RORg inh – inhibitors of mouse ROR gamma transcriptional activity; P51450; Drosophila S2 Gal4-RORgamma UAS-luciferase reporter, 20 h; Potency, µM (highest dose often 53.6 µM), inactives show at the top dose activity change, negative = inhibition, usual class: inhibitors; 5.4% of 310,000 active; also: % is scaled to controls: 0 for no effect and ±100 for the full control effect; nearly all actives have a fitted effect of over 60% in size
# Target sequence (P51450 whole entry, looked up, the tested form may be a part): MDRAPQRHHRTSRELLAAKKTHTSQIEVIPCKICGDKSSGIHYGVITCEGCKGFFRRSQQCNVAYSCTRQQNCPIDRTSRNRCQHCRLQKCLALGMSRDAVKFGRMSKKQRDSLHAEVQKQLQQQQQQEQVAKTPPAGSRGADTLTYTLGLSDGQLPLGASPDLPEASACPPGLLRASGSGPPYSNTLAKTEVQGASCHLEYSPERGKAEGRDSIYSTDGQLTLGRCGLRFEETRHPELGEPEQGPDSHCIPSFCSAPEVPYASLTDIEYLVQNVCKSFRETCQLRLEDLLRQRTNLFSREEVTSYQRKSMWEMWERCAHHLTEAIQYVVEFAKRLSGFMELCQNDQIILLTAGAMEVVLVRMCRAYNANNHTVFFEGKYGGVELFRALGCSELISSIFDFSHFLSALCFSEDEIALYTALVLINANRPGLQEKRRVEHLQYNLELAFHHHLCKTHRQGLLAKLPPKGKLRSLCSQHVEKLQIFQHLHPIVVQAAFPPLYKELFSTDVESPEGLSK
#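 Compounds are pin-transferred onto Drosophila Schneider cells expressing a copper-inducible Gal4–ROR gamma transactivation domain fusion. After 1 hr, copper sulfate is added to 700 uM final; luciferase is read 20 hr later.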
# * hit, by the source's call; i = inactive; u = inconclusive; x = no result shown; [ ] = another dose, or the depositor's remark. Most compounds without a hit are left out; they make up all but 10% or so of the library. Calls follow the shape of the dose curve; as a rule, active = well fitted curve in the direction sought with a large enough effect; inconclusive = small, poorly fitted or top-dose-only effect, or another doubt; inactive = no such curve, though single readings can be large; an effect the other way counts as inactive or inconclusive. Potency is read from the fitted curve at half-maximal effect.
SMILES,Gal4-VP16 FLuc,KB-V1 MDR tox,SW480 rereplic,KB-3-1 tox,MCF10A rerep,RORg inh
O=C(Nc1nnc(-c2ccccc2)s1)c1ccccc1F,1%,i,-3%,i,8%,13µM*
COc1cc(/C=C2/SC(=Nc3ccc(O)cc3)NC2=O)ccc1O,-11%,u,4.6µM*,9.2µM*,5.2µM*,-17%
O=C(Nc1cccc2cccnc12)c1ccc2sc([C@@H]3O[C@H](CO)[C@H](O)[C@H](O)[C@H]3O)nc2c1,x,i,x,u,x,x
CC(=O)Oc1ccc2nonc2c1OC(C)=O,x,i,x,u,x,x
CC(C)n1c(=O)c2c(O)cc(=O)oc2c2ccccc21,4%,6.5µM*,13%,i,u,14%
O=C(CSc1nnnn1-c1ccccc1)Nc1ccccc1,-13%,i,-8%,i,-2%,25%
O=S(=O)(c1cccc(-c2nc3ccccc3s2)c1)N1CCCC1,8%,15µM*,-3%,u,-2%,-13%
CC1Cc2ccccc2N1C(=O)CSc1nnc(-c2cccc(Cl)c2)o1 (stereo not given),x,i,x,i,x,x
CCOc1ccc(S(=O)(=O)NCc2ccncc2)cc1,2%,0.65µM*,0%,0.82µM*,7%,0%
Cc1nc(N2CCCCC2)sc1C(=O)c1cccc([N+](=O)[O-])c1,23%,u,3%,i,-2%,u
CC(C)Nc1nc(Oc2ccc(Cl)cc2)cc(C(F)(F)F)n1,-22%,i,8%,i,23µM*,41%
Cc1cccc(Nc2nnc(SC/C(O)=C(\C#N)c3nc4ccccc4[nH]3)s2)c1,11µM*,i,25%,u,16µM*,7.1µM*
CSCCC(C(=O)Nc1c(C)cccc1C)N1CCN(c2ccc(F)cc2)CC1 (stereo not given),x,i,x,i,x,x
COC(=O)c1ccccc1COc1cccn2c(N(C)C(=O)CCC3CCCC3)c(C)nc12,x,i,x,i,x,x
O=C1c2ccccc2-c2onc3ccc(NCCCn4ccnc4)c1c23,-23%,u,0%,i,-4%,13µM*
O=Cc1cccc(Oc2ccc([N+](=O)[O-])cc2[N+](=O)[O-])c1,3%,i,13%,u,u,14µM*
CC(=O)c1ccc(Nc2nc(CN)cs2)cc1,x,i,x,i,x,x
Cc1c(CCOC(=O)c2cc([N+](=O)[O-])cc([N+](=O)[O-])c2)sc[n+]1CC(=O)c1ccc(Br)cc1,0%,u,19%,i,4%,4µM*
O=c1n(Cc2ccc(Cl)cc2)c2sc3c(c2c2ncnn12)CCCC3,u,u,-5%,u,u,u
C=CCNc1ncnc2c1ncn2[C@H]1CN(CCc2ccccc2)C[C@@H](CO)O1,x,i,x,i,x,x
Cc1cccc(CC2S/C(=N/N=C/c3ccco3)NC2=O)c1 (stereo not given),5.6µM*,i,-4%,i,-16%,0.89µM*
Cc1ccc(N2CC(C(=O)Nc3nccs3)CC2=O)cc1Cl (stereo not given),7%,7.3µM*,18%,u,8%,u
COc1ccc(C2C(C(=O)N3CCCCC3)c3ccccc3C(=O)N2C)cc1 (stereo not given),-3%,u,u,i,12µM*,-4%
CN(C(=O)/C=C/c1ccc(F)cc1)C1CCCCC1,x,i,u,i,-29%,x
CSc1ncccc1C(=O)Nc1cc(Cl)ccc1N1CCOCC1,x,21µM*,5%,u,13%,x
SMILES,Gal4-VP16 FLuc,KB-V1 MDR tox,SW480 rereplic,KB-3-1 tox,MCF10A rerep,RORg inh
Cc1ccc(NS(=O)(=O)c2ccc(C(=O)NC3CCN(Cc4ccccc4)CC3)cc2)cc1,x,x,18µM*,x,8%,x
COc1cc(/C=C2\SC(=S)N(CCC(=O)Nc3ccccc3)C2=O)cc(OC)c1OC,9%,i,-56%,i,18µM*,-10%
O=C(COC(=O)/C=C/c1ccco1)Nc1ncc(Cl)cc1Cl,u,u,-191%,i,-5%,34%
CN(C)CCSc1nnc(-c2ccccc2)o1,-10%,i,-5%,i,u,-41%
CCCNC(=O)N1CCN(S(=O)(=O)c2ccc3c(ccn3C)c2)CC1,x,i,x,i,x,x
O=C(O)/C=C\C(=O)Nc1ccccc1C#Cc1ccc(Br)cc1,3%,i,u,u,18µM*,u
O=C(CN1CCN(S(=O)(=O)c2cc(Br)ccc2Br)CC1)NCc1ccccc1Cl,x,3.7µM*,11%,i,12%,x
CO[C@H]1[C@H](O[C@H]2O[C@@H](C)[C@@H](O[C@@H]3C[C@](C)(O)[C@H](O)[C@H](C)O3)[C@@H](N(C)C)[C@@H]2O)[C@@H](CC=O)C[C@@H](C)[C@@H](O[C@H]2CC[C@H](N(C)C)[C@H](C)O2)/C=C\C=C/C[C@@H](C)OC(=O)C[C@H]1O,-6%[17 µM],x,-8%[20.6 µM],x,-5%[20.6 µM],-6%[2.98 µM]
COC(=O)c1ccc(NC(=O)N2CCN(Cc3cc(=O)n4nc(-c5ccc(C)cc5)sc4n3)CC2)cc1,x,i,x,i,x,x
c1ccc(CN=C2NN=C(c3cc4ccccc4o3)CS2)cc1,20µM*,i,u,i,u,u
COc1ccccc1C/C(N)=N/OC(=O)c1ccc2c(c1)OCO2,u,u,u,i,-7%,0.89µM*
CCCCc1ccc(Nc2nc(CCC)cc(=O)[nH]2)cc1,x,u,u,u,5.8µM*,30%[0.365 µM]
Cc1cccc(NC(=S)NC(=O)CCc2ccccc2)c1C,u,i,0%,i,-4%,2.5µM*
O=C(Oc1c(CN2CCOCC2)cc(Cl)c2cccnc12)c1ccc(F)cc1,-15%,3.3µM*,u,5.8µM*,3.3µM*,-5%
CCOC(=O)[C@]12CCC=C1N(Cc1cccc3ccccc13)C(=O)[C@H](CC(=O)NCC1CCCCC1)C2,x,u,x,i,x,x
CCN(CC(=O)NC(C)(C)C)C(=O)COc1c(Cl)cc(Cl)c2ccc(C)nc12,3.2µM*,u,-9%,i,18%,1.3µM*
Cc1ccccc1Oc1nc2ccccn2c(=O)c1/C=C(\C#N)C(=O)Nc1c(C)n(C)n(-c2ccccc2)c1=O,-14%,i,-9%,i,14%,-22%
COc1cccc(OC)c1C(=O)Nc1cc(C)nn1-c1nc2ccccc2[nH]1,u,3.3µM*,u,15µM*,u,3.5µM*
COc1ccc(C(=O)c2c(N)c(C(=O)Nc3cccc(OC)c3)c3ccccn23)cc1,x,i,x,i,x,x
O=C(CCN1CCC2CCC(C2)C1)c1ccccc1 (stereo not given),x,i,u,i,u,x
